Source: PubChem (National Center for Advancing Translational Sciences (NCATS))
Marburg entry inh: blocks Marburg virus binding to or entry into cells; Marburg virus pseudotyped entry inhibition, cell reporter; Potency, µM (highest dose often 37.8 µM), for inactives: top-dose activity change, negative = inhibition, usual class: inhibitors; 1.8% of 300,000 active; AID 540276; calls by dose curve; tested in HEK293 cells; note: potency is the fitted concentration of half-maximal effect
FMDV antiviral: blocks foot and mouth disease virus; FMDV antiviral cell-based qHTS; Potency, µM (titrated, usually from 57.9 µM), for inactives: at the top dose activity change, negative = inhibition, actives largely listed as inhibitors; 1.2% of 410,000 active; calls by dose curve; tested in HEK293T cells; note: read-out not given here; potency is the fitted concentration of half-maximal effect; nearly all actives have a fitted effect of over 45% in size
HCV inhibitor: HCV inhibition; Huh7.5.1 HCVcc-Cre infection, luciferase reporter, 44 h; Potency, µM (doses to about 41.8 µM), for the others: top-dose activity change, negative = inhibition, hits mostly inhibitors; 3.4% of 340,000 active; AID 651820; active = well fitted inhibition curve with a large enough effect; inconclusive = small, poorly fitted or top-dose-only effect, or another doubt; inactive = no such curve, though single readings can be large or run the other way; note: potency is the fitted concentration of half-maximal effect
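Reporter virus HCVcc-Cre (~0.5 moi) infects cells exposed to compound; seeding density 1,000 cells/well with 4 h settling beforehand. Luminescence, 15 sec read, taken 44 h post-infection following a 15 min RT substrate incubation.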
HCMV antiviral: human cytomegalovirus inhibition. HFF cells, HCMV-luciferase reporter, 72 h; stronger effect = lower value. activity change, negative = inhibition, % at 57.5 µM. 4.5% of 410,000 active; in the data active = activity change below about -60%; inconclusive = no clear call, values can overlap the other calls; inactive = above about -39%
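Luciferase read-out from HCMV-luciferase-infected HFFs (MOI 1 PFU/cell) 72 h post infection at 37C; compounds added after 16 h cell attachment; activity normalized between buffer-only basal and Salinomycin (10uM) inhibitor controls.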
LASV entry inh: inhibitors of Lassa virus binding or cell entry; Lassa virus pseudotype entry inhibition, cell reporter; Potency, µM (top dose mostly 37.9 µM), without a hit: at the top dose activity change, negative = inhibition, most hits filed as inhibitors; 1.2% of 300,000 active; AID 540256; calls by dose curve; tested in HEK293 cells; note: potency is the fitted concentration of half-maximal effect; nearly all actives have a fitted effect of over 50% in size
* marks the source's active call; other numbers are inactive results; ? = inconclusive; nt = no result given; [ ] = remark or other dose. Sampled rows, rich in hits. Any-hit rate of the full collection: about 7.9%. % is set by controls: 0 for no effect and ±100 for the full control effect.

SMILES	Marburg entry inh	FMDV antiviral	HCV inhibitor	HCMV antiviral	LASV entry inh
Cc1cc2c(c(=O)n1Cc1ccccc1)[C@H]1O[C@](c3ccsc3)(Cc3ccccc31)O2	-12%[14.2 µM]	nt	nt	nt	nt
Cc1c(C(=O)N2CCCC2)c(S(=O)(=O)N2CCCCC2)c(C)n1C	-4%[46.1 µM]	-3%	17%	0	5%[46.1 µM]
O=C(O)CCNc1nc(C(F)(F)F)nc2ccccc12	-1%[46.1 µM]	-11%	?	-26	4%
CC(C)(C)C(C)(C)CN=CN1c2ccccc2-n2cccc2C1c1cccc(F)c1 (configuration not stated)	nt	nt	nt	-5	nt
C[C@H](CO)N1C[C@H](C)[C@@H](CN(C)Cc2ccc(Oc3ccccc3)cc2)Oc2c(NC(=O)C3CC3)cccc2C1=O	nt	-14%	16µM*	-32	nt
O=[N+]([O-])c1cc(CN2CCN(c3ccccc3)CC2)c(O)c2ncccc12	?	-20%	?	-89*	?
CN(C)CCC(=O)N1c2ccccc2Sc2ccc(Cl)cc21	?	-9%	6.3µM*	?	0%
Cc1ccc(-c2nn(-c3ccccc3)cc2C=C2C(=O)CC(C)(C)CC2=O)cc1	-22%	-75%	-23%	121	-1%
CC(=O)Nc1ccc2c(c1)Cc1c(F)cccc1-2	8%	98%	10µM*	7	?
O=S1(=O)CCOCCCN1Cc1cccc(C(F)(F)F)c1	nt	-12%	4%	50	nt
Cc1ccc(CCNC(=O)c2ccc(CS(=O)(=O)Cc3ccccc3F)o2)cc1	?	?	?	-12	?
NS(=O)(=O)c1ccc(N2CCN(S(=O)(=O)Cc3ccccc3)CC2)nc1	-21%[46.1 µM]	-7%	11%	27	-10%[46.1 µM]
Cc1cccc(C)c1Nc1c(-c2ccccn2)nc2ccccn12	nt	-29%	10µM*	-97*	nt
O=c1c2c(nc3c(-c4cccc(Br)c4)c[nH]n13)CCCC2	6%	-7%	6.3µM*	-102*	2%
COc1ccc(-c2ccn(-c3cccc(F)n3)n2)cc1	10µM*	20%	-29%	-29	?
O=C1CC(c2cccc(Br)c2)c2cc3c(cc2N1)CCC3 (configuration not stated)	?	?	?	-65*	?
Cc1ccc2nc(-c3cccc(N)c3)oc2c1	?	nt	-20%	68	?
O=C(CC(C(=O)O)C1CCCO1)NCc1ccccc1 (configuration not stated)	16%	-9%	5%	-101*	-1%
CCOc1ccc2nc(NC(=O)c3ccccc3)sc2c1	nt	?	nt	68	-1%[46.1 µM]
Cc1ccc(NC(=S)N2CCC(c3ccccc3)C2)c(Cl)c1 (configuration not stated)	?	2%	3%	13	10µM*
CCCc1nc2c(C)cc(C)cc2c(N)c1CC	23µM*	-24%	?	28	-1%
COc1ccccc1C(=O)Nc1nc2n(n1)C(c1ccc(F)cc1)C=C(c1ccc(Cl)cc1)N2 (configuration not stated)	11%[46.1 µM]	-17%	nt	-22	2%[46.1 µM]
O=C(CSc1ccccc1)N/N=C/c1ccccc1O	?	25%	?	?	?
Cc1cccc(N2CCN(CC(=O)Nc3ccc(S(=O)(=O)N4CCOCC4)cc3)CC2)c1C	nt	?	10µM*	-67*	nt
Cc1cc(OCC(=O)Nc2ccc(N3CCN(C(=O)c4ccco4)CC3)cc2)cc(C)c1Cl	-41%	6.3µM*	?	-36	-35%
SMILES	Marburg entry inh	FMDV antiviral	HCV inhibitor	HCMV antiviral	LASV entry inh
COc1ccc(S(=O)(=O)c2cnc3ccc(OC)cc3c2N2CCC3(CC2)OCCO3)cc1	?	?	?	-74*	?
COc1ccc(-n2nc(C(=O)NCC(=O)NC(C)C)c3ccccc3c2=O)cc1Cl	nt	0%	-11%	-20	nt
COc1cc(C(=O)NNC(=O)COc2cccc(F)c2)ccc1OCC(=O)N1CCOCC1	nt	-23%	-6%	-70*	nt
Cc1ccc(C(O)c2ncc(-c3cccc(C(F)(F)F)c3)[nH]2)cc1 (configuration not stated)	nt	8%	nt	5	nt
O=C(C1CCN(S(=O)(=O)c2ccccc2F)CC1)N1CCCC1	12%	0%	11%	-14	?
Clc1ccc(C[n+]2cc(-c3ccccc3)n3c2CCCCC3)c(Cl)c1	nt	?	-30%	-78*	nt
Cc1cc(S(=O)(=O)Nc2ccc(C(=O)NCC(C)(C)N3CCOCC3)cc2)ccc1F	nt	-17%	16%	-34	nt
Cc1ccc([C@H]2C[C@H](c3cccs3)n3nc(N)nc3N2)cc1	5%	nt	nt	nt	nt
COCCCN(Cc1ccco1)C(=O)Cn1ncc2c(=O)oc3ccc(C)cc3c21	nt	-11%	-12%	-11	nt
COc1ccc(NS(=O)(=O)c2cccc(C(=O)NNC(=O)CNC(=O)c3ccccc3F)c2)cc1	-7%	-4%	?	-17	5%
